Source: PubChem BioAssay (NCI)
The panel holds about 83,000 compounds, 20% with a hit somewhere; the sample as a whole holds those more often.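 Results are percent growth after 48 hours of single-concentration exposure. 100 means growth as in untreated cells, lower positive values show inhibition; negative values down to -100 show cell death.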 Active and inactive are the calls of the source. How the source made its calls: active means growth percent below 10; inactive means the rest.

Assays:
Experiment in all cases: NCI-60 one-dose screen, 48 h (100 = growth as untreated, 0 = no growth, -100 = all killed)
Conditions in all cases: 10 µM unless noted
HCT-15 colon = system: HCT-15 colon
HT29 colon = system: HT29 colon
SNB-75 CNS = system: SNB-75 CNS
SNB-19 CNS = system: SNB-19 CNS
U251 CNS = system: U251 CNS
PC-3 prostate = system: PC-3 prostate
SK-MEL-5 melanoma = system: SK-MEL-5 melanoma
UACC-62 melanoma = system: UACC-62 melanoma
LOX IMVI melanoma = system: LOX IMVI melanoma
SK-MEL-28 melanoma = system: SK-MEL-28 melanoma

Measured: growth

Cc1ccc(C2CC(c3cccc(Nc4ccncc4)c3)=Nc3c(N)nc(N)nc3N2)cc1 (stereo not given)
inactive: HCT-15 colon 40.4% | HT29 colon 21.7% | SNB-75 CNS 70% | SNB-19 CNS 70.5% | U251 CNS 42.4% | PC-3 prostate 43.8% | SK-MEL-5 melanoma 65.3% | UACC-62 melanoma 78.4% | LOX IMVI melanoma 25.7% | SK-MEL-28 melanoma 93.2%

O=C1/C(=C/c2c[nH]c(=O)[nH]c2=O)SC(=S)N1Cc1ccccc1
inactive: HCT-15 colon 104% | HT29 colon 101% | SNB-75 CNS 80.1% | SNB-19 CNS 95.2% | U251 CNS 97.7% | PC-3 prostate 98.9% | SK-MEL-5 melanoma 100% | UACC-62 melanoma 91.5% | LOX IMVI melanoma 99.8% | SK-MEL-28 melanoma 103%

ClCCn1cnc2c(SCc3ccccc3)ncnc21
inactive: HCT-15 colon 33.5% | HT29 colon 41.2% | SNB-75 CNS 73.9% | SNB-19 CNS 50.5% | U251 CNS 39.8% | PC-3 prostate 38.4% | SK-MEL-5 melanoma 57.3% | UACC-62 melanoma 46.1% | LOX IMVI melanoma 22.3% | SK-MEL-28 melanoma 78.5%

COc1ccc2c(c1)CC[C@@H]1[C@@H]2CC[C@]2(C)C3C(=CC(COC(C)=O)C4C(=O)N(c5ccc(Cl)cc5)C(=O)C43)C[C@@H]12 (stereo not given in full)
inactive: HCT-15 colon 94.3% | HT29 colon 90% | SNB-75 CNS 90.5% | SNB-19 CNS 110% | U251 CNS 102% | PC-3 prostate 82% | SK-MEL-5 melanoma 93.4% | UACC-62 melanoma 83.2% | LOX IMVI melanoma 94% | SK-MEL-28 melanoma 106%

C#Cc1cccc(NC(=O)C2CCCCN2C(=O)CCl)c1 (stereo not given)
inactive: SNB-19 CNS 20.1% [8.25 µM]
active: HCT-15 colon -54.7% [8.25 µM] | HT29 colon -52.5% [8.25 µM] | SNB-75 CNS -5.47% [8.25 µM] | U251 CNS -62.2% [8.25 µM] | PC-3 prostate -7.93% [8.25 µM] | SK-MEL-5 melanoma -81.7% [8.25 µM] | UACC-62 melanoma -84.8% [8.25 µM] | LOX IMVI melanoma -74.6% [8.25 µM] | SK-MEL-28 melanoma 2% [8.25 µM]

COc1cc2c(c(OC)c1OC)C(=O)CC(c1cccc(C(=O)Nc3ccc(C#N)cc3)c1)O2 (stereo not given)
inactive: HCT-15 colon 63% | HT29 colon 86.4% | SNB-75 CNS 74.8% | SNB-19 CNS 89.5% | U251 CNS 94.7% | PC-3 prostate 39.2% | SK-MEL-5 melanoma 37.5% | UACC-62 melanoma 34.8% | LOX IMVI melanoma 79.6% | SK-MEL-28 melanoma 95.6%

COc1nc(/C=C\Nc2ccc3c(c2)OCCOCCOCCOCCO3)nc(OC)n1
inactive: HCT-15 colon 91.5% | HT29 colon 99.5% | SNB-75 CNS 72.3% | SNB-19 CNS 103% | U251 CNS 103% | PC-3 prostate 99.4% | SK-MEL-5 melanoma 97.5% | UACC-62 melanoma 93.3% | LOX IMVI melanoma 92.1% | SK-MEL-28 melanoma 104%

COc1ccc(C2[C@@H](Cl)C(=O)N2c2cc(OC)c(OC)c(OC)c2)cc1Cl (stereo not given in full)
inactive: HCT-15 colon 11% | SNB-75 CNS 75.7% | SNB-19 CNS 32.1% | PC-3 prostate 25.1% | UACC-62 melanoma 36.3% | LOX IMVI melanoma 20.9% | SK-MEL-28 melanoma 69.6%
active: HT29 colon -3.88% | U251 CNS 5.8% | SK-MEL-5 melanoma -23.8%

CS(=O)(=O)c1ccc(-c2nc3ccccc3n2CC(=O)N/N=C/c2ccccc2)cc1
inactive: HCT-15 colon 100% | HT29 colon 88.5% | SNB-75 CNS 96.5% | SNB-19 CNS 107% | U251 CNS 109% | PC-3 prostate 96.9% | SK-MEL-5 melanoma 100% | UACC-62 melanoma 94.4% | LOX IMVI melanoma 107% | SK-MEL-28 melanoma 103%

CCCCNC(=O)c1ccc2c(c1)nc(-c1ccccc1)n2C1CCCCC1
inactive: HCT-15 colon 72.5% | HT29 colon 50.3% | SNB-75 CNS 114% | SNB-19 CNS 110% | U251 CNS 99% | PC-3 prostate 90.9% | SK-MEL-5 melanoma 93.7% | UACC-62 melanoma 87.3% | LOX IMVI melanoma 92.6% | SK-MEL-28 melanoma 106%

Cc1c2ncccc2nc2[nH]c3ccc(OCCN(C)C)cc3c12
active: HT29 colon 5.4%
inactive: HCT-15 colon 15.7% | SNB-75 CNS 63% | SNB-19 CNS 15.3% | U251 CNS 20.3% | PC-3 prostate 12.1% | SK-MEL-5 melanoma 47% | UACC-62 melanoma 35.2% | LOX IMVI melanoma 18% | SK-MEL-28 melanoma 78.5%

CN(C)c1ccc([C@@H](C(=O)Nc2cccc([N+](=O)[O-])c2)N(C(=O)c2cc3ccccc3[nH]2)c2cccc([N+](=O)[O-])c2)cc1
inactive: HCT-15 colon 103% | HT29 colon 101% | SNB-75 CNS 78.2% | SNB-19 CNS 97.8% | U251 CNS 88.8% | PC-3 prostate 82.7% | SK-MEL-5 melanoma 97.7% | UACC-62 melanoma 86.7% | LOX IMVI melanoma 88% | SK-MEL-28 melanoma 112%

CNC(=O)c1cc(Oc2ccc3c(c2)sc2nc(-c4ccc(Cl)c(C(F)(F)F)c4)cn23)ccn1
inactive: HCT-15 colon 65% | HT29 colon 56% | SNB-75 CNS 81.4% | SNB-19 CNS 77.2% | U251 CNS 71.9% | PC-3 prostate 45.3% | SK-MEL-5 melanoma 18.8% | UACC-62 melanoma 60.6% | LOX IMVI melanoma 50% | SK-MEL-28 melanoma 80.1%

COc1cc(/C=C/C(=O)c2cccc(-n3cc(-c4ccc(Cl)cc4)[nH]c3=O)c2)ccc1O
inactive: HCT-15 colon 37.8% | HT29 colon 27% | SNB-75 CNS 50.3% | SNB-19 CNS 94.9% | U251 CNS 32.4% | PC-3 prostate 34.2% | SK-MEL-5 melanoma 68.1% | UACC-62 melanoma 64.3% | LOX IMVI melanoma 13.1% | SK-MEL-28 melanoma 58.6%

O=C1/C(=C/c2cccc(Br)c2)COc2ccc(O)cc21
inactive: HCT-15 colon 21.4% | HT29 colon 15% | SNB-75 CNS 64.4% | SNB-19 CNS 45.1% | U251 CNS 18.3% | PC-3 prostate 51.2% | SK-MEL-5 melanoma 88.3% | UACC-62 melanoma 42.6% | SK-MEL-28 melanoma 98.8%
active: LOX IMVI melanoma -37.1%

Cc1ccc2c(c1)=C/C(=C\c1cc(-c3ccccc3)[nH]c1O)C(=O)N=2
active: HT29 colon 7.77%
inactive: HCT-15 colon 26.7% | SNB-75 CNS 48% | SNB-19 CNS 34.1% | U251 CNS 40.1% | PC-3 prostate 61.2% | SK-MEL-5 melanoma 47% | UACC-62 melanoma 29.9% | LOX IMVI melanoma 35.8% | SK-MEL-28 melanoma 60.8%

COc1cc2c(c(OC)c1OC)C(=O)CC(c1cccc(C(=O)Nc3ccccc3Br)c1)O2 (stereo not given)
inactive: HCT-15 colon 88.1% | HT29 colon 84% | SNB-75 CNS 76.2% | SNB-19 CNS 88.4% | U251 CNS 94.8% | PC-3 prostate 68.4% | SK-MEL-5 melanoma 80.2% | UACC-62 melanoma 80.8% | LOX IMVI melanoma 84.2% | SK-MEL-28 melanoma 104%

Cc1ncc(C(=O)Nc2ccc(CN3CCN(C)CC3)c(C(F)(F)F)c2)cc1C#Cc1cnc(N)c2ccc(C#N)cc12
inactive: SNB-19 CNS 52% | U251 CNS 19.9% | PC-3 prostate 11.7%
active: HCT-15 colon -77.4% | HT29 colon -6.14% | SNB-75 CNS -11.5% | SK-MEL-5 melanoma -79.7% | UACC-62 melanoma -8.26% | LOX IMVI melanoma -90% | SK-MEL-28 melanoma -55.9%

Cc1cc(=O)n(C(=S)Nc2ccc(Cl)cc2)c2cc(O)ccc12
inactive: HCT-15 colon 105% | HT29 colon 104% | SNB-75 CNS 86.1% | SNB-19 CNS 102% | U251 CNS 101% | PC-3 prostate 95.6% | SK-MEL-5 melanoma 95.3% | UACC-62 melanoma 100% | LOX IMVI melanoma 99.3% | SK-MEL-28 melanoma 114%

CC(=O)c1ccc(-n2cc(CN3CCN(c4cc5c(cc4F)c(=O)c(C(=O)O)cn5C4CC4)CC3)nn2)cc1
inactive: HCT-15 colon 93.8% | HT29 colon 90.8% | SNB-75 CNS 92.7% | SNB-19 CNS 98.2% | U251 CNS 98.4% | PC-3 prostate 83.9% | SK-MEL-5 melanoma 84.3% | UACC-62 melanoma 90.5% | LOX IMVI melanoma 55.4% | SK-MEL-28 melanoma 99.3%

O=C(CCCCCCCC(=O)N1CCCCC1)N1CCCCC1
inactive: HCT-15 colon 96.8% | HT29 colon 106% | SNB-75 CNS 78.8% | SNB-19 CNS 105% | U251 CNS 102% | PC-3 prostate 95.3% | SK-MEL-5 melanoma 97.1% | UACC-62 melanoma 91% | LOX IMVI melanoma 88.1% | SK-MEL-28 melanoma 102%

O=C(NCCNC(c1ccccc1)C(NCCNC(=O)c1ccccc1)c1ccccc1)c1ccccc1 (stereo not given)
inactive: HCT-15 colon 18.8% | HT29 colon 36.7% | SNB-75 CNS 117% | SNB-19 CNS 88% | U251 CNS 74.7% | PC-3 prostate 70.4% | SK-MEL-5 melanoma 95.7% | UACC-62 melanoma 85.2% | LOX IMVI melanoma 75.6% | SK-MEL-28 melanoma 103%

CS(=O)(=O)Nc1cc(-c2ccc3ncnc(Nc4ccc5c(cnn5Cc5ccncc5)c4)c3c2)cnc1Cl
active: SNB-75 CNS 8.94%
inactive: HCT-15 colon 92.3% | HT29 colon 64.8% | SNB-19 CNS 60% | U251 CNS 52.7% | PC-3 prostate 57.7% | SK-MEL-5 melanoma 52.5% | UACC-62 melanoma 32.5% | LOX IMVI melanoma 22% | SK-MEL-28 melanoma 32.5%

O=C1/C(=C/c2ccc(Cl)cc2)CN(C(=O)C(Cl)Cl)C/C1=C\c1ccc(Cl)cc1
active: HCT-15 colon -70% | HT29 colon -31% | SNB-75 CNS -84% | SNB-19 CNS -92% | U251 CNS -94.3% | PC-3 prostate -38.4% | SK-MEL-5 melanoma -89.3% | UACC-62 melanoma -59.6% | LOX IMVI melanoma -93.1% | SK-MEL-28 melanoma -81.5%

c1ccc2cc(Cn3cc(CSc4nc5ccccc5s4)nn3)ccc2c1
inactive: HCT-15 colon 107% | HT29 colon 95.7% | SNB-75 CNS 101% | SNB-19 CNS 93.3% | U251 CNS 95.6% | PC-3 prostate 93.1% | SK-MEL-5 melanoma 107% | UACC-62 melanoma 84.8% | LOX IMVI melanoma 98.8% | SK-MEL-28 melanoma 102%

O=c1oc2c(cc1-c1ccccc1)c(=O)[nH]c1ccccc12
inactive: HCT-15 colon 98.2% | HT29 colon 96.6% | SNB-75 CNS 92.7% | SNB-19 CNS 97.4% | U251 CNS 93.4% | PC-3 prostate 96.3% | SK-MEL-5 melanoma 99.4% | UACC-62 melanoma 95.5% | LOX IMVI melanoma 95.8% | SK-MEL-28 melanoma 99.7%

CCN(CC)CCCC(Cc1ccccc1)Nc1c2ccc(Cl)cc2nc2ccc(OC)cc12 (stereo not given)
inactive: HT29 colon 16.3% | SNB-75 CNS 10.6% | SNB-19 CNS 34.7% | PC-3 prostate 44.8%
active: HCT-15 colon 2.58% | U251 CNS 9.64% | SK-MEL-5 melanoma -93.6% | UACC-62 melanoma -61.2% | LOX IMVI melanoma -67.8% | SK-MEL-28 melanoma -79.3%
